Measured values reported in the supplement of paper PMC6555819.

Legend:
Test in all cases: PBM binding z-score (relative to random genomic background probes); higher = stronger binding; sequences stand for … in GC…GCGATTGACAGCGTAGAATGAAGG
[1] = test system: FXR:RXRa (NR concentration 270 nM, RXRa partner concentration 90 nM)
In short: (§1)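 Binding buffer was PBS pH 7.4 with 2% milk, 0.02% Triton X-100, 1 mM DTT, 0.2 mg/mL BSA and 0.4 mg/ml salmon testes DNA. In it, ligand-free nuclear receptor dimers were incubated 1 h on custom Agilent 4×180K protein-binding microarrays carrying double-stranded probes. Antibodies against each partner (one per run) detected binding, and z-scores were calculated against random background probes after regression normalization of scanned fluorescence.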

[2] = test system: LXRa:RXRa (NR concentration 270 nM, RXRa partner concentration 90 nM)
In short: as §1

[3] = test system: LXRa homodimer (NR concentration 270 nM)
In short: as §1

[4] = test system: LXRb:RXRa (NR concentration 270 nM, RXRa partner concentration 90 nM)
In short: as §1

[5] = test system: LXRb homodimer (NR concentration 270 nM)
In short: as §1

[6] = test system: PPARa:RXRa (NR concentration 270 nM, RXRa partner concentration 90 nM)
In short: as §1

[7] = test system: PPARg:RXRa (NR concentration 180 nM, RXRa partner concentration 90 nM)
In short: as §1

[8] = test system: PPARg:RXRa 270nM:90nM, anti-RXR (NR concentration 270 nM, RXRa partner concentration 90 nM)
In short: as §1

[9] = test system: PPARg:RXRa 30nM:10nM, anti-RXR (NR concentration 30 nM, RXRa partner concentration 10 nM)
In short: as §1

[10] = test system: PPARg:RXRa 90nM:30nM, anti-RXR (NR concentration 90 nM, RXRa partner concentration 30 nM)
In short: as §1

[11] = test system: PPARg:RXRa DBDmut IVT, anti-RXR (DBD mutation: RXRa K156A/R161A, NR concentration 270 nM, RXRa partner concentration 90 nM)
In short: as §1

[12] = test system: PPARg:RXRa IVT, anti-PPARg (NR concentration 270 nM, RXRa partner concentration 90 nM)
In short: as §1

[13] = test system: PPARg DBDmut:RXRa IVT, anti-PPARg (DBD mutation: PPARg1 K132A/R137A, NR concentration 270 nM, RXRa partner concentration 90 nM)
In short: as §1

[14] = test system: PPARg DBDmut IVT, anti-PPARg (DBD mutation: PPARg1 K132A/R137A, NR concentration 270 nM)
In short: as §1

[15] = test system: PPARg homodimer (NR concentration 180 nM)
In short: as §1

[16] = test system: PXR:RXRa (NR concentration 270 nM, RXRa partner concentration 90 nM)
In short: as §1

[17] = test system: PXR homodimer (NR concentration 270 nM)
In short: as §1

[18] = test system: RARa:RXR (NR concentration 270 nM, RXRa partner concentration 90 nM)
In short: as §1

[19] = test system: RARa homodimer (NR concentration 270 nM)
In short: as §1

[20] = test system: RARb:RXRa (NR concentration 270 nM, RXRa partner concentration 90 nM)
In short: as §1

Row | Sequence | PBM binding z-score [1] | PBM binding z-score [2] | PBM binding z-score [3] | PBM binding z-score [4] | PBM binding z-score [5] | PBM binding z-score [6] | PBM binding z-score [7] | PBM binding z-score [8] | PBM binding z-score [9] | PBM binding z-score [10] | PBM binding z-score [11] | PBM binding z-score [12] | PBM binding z-score [13] | PBM binding z-score [14] | PBM binding z-score [15] | PBM binding z-score [16] | PBM binding z-score [17] | PBM binding z-score [18] | PBM binding z-score [19] | PBM binding z-score [20]
1 | CCTAGTTGGTAAGGAGGTCACACACCGGATATGA | 3.14 | 3.17 | 1.87 | 3.13 | 0.74 | 4.19 | 3.16 | 3.39 | 1.34 | 2.68 | 1.63 | 4.06 | 0.9 | 0.468 | 2.82 | 3.83 | 1.4 | 4.14 | 1.52 | 3.04
2 | CGTGCTAGGTCAATGGTCAGCTAAAGCAGCTCGC | 3.1 | 2.22 | 0.0909 | 1.37 | -0.184 | 3.03 | 5.04 | 5.55 | 2.98 | 5.12 | 4.64 | 4.42 | 0.168 | -1.05 | 1.65 | 0.869 | -0.615 | 1.59 | -0.282 | 3.77
3 | ACTATTAGTTGAGACGAGGCCAACCGATAGGTTG | 0.859 | 0.188 | 0.0694 | -0.0266 | 0.238 | 0.13 | 0.24 | -0.0513 | -0.341 | -0.176 | -0.553 | 0.338 | -0.0845 | 1.03 | 0.634 | 0.673 | 0.177 | 0.671 | 0.555 | 0.81
4 | ATCGAAAAGTCGAGGTGAGTATAGAGAAAGGGAA | 0.304 | 0.67 | -0.216 | -0.238 | -0.0548 | 0.326 | 0.344 | -0.139 | 0.203 | -0.312 | -0.205 | 0.704 | 1.25 | -0.338 | 0.107 | -0.235 | 0.048 | 0.0313 | -0.268 | 0.639
5 | CCTACTGGGCCATCAGGTCATCGATATCAACGTT | 1.37 | 1.07 | 0.687 | 1.38 | -0.672 | 2.79 | 3.18 | 3.65 | 1.59 | 3.22 | 4.21 | 5.09 | -0.466 | -0.676 | 1.03 | 1.5 | -0.0162 | 2.04 | -0.0284 | 2.39
6 | CCTGGTAGGTCAATGGTCAGCTAAAGCAGCTCGC | 3.32 | 2.64 | 0.425 | 1.98 | 0.463 | 3.77 | 6.52 | 6.4 | 4.37 | 6.53 | 4.64 | 5.35 | 0.462 | -0.453 | 2.06 | 1.29 | 0.146 | 2.11 | 1.12 | 3.63
7 | CCGTACGGGTCACTGACAGGTTATAGCATTTGGA | 5.54 | 4.34 | 0.355 | 3.7 | -0.392 | 5.35 | 3.75 | 4.06 | 0.781 | 2.52 | 1.03 | 2.52 | -0.133 | -0.747 | 1.58 | 3.74 | -0.0858 | 4.79 | 0.0778 | 4
8 | TAGCCTAGGTCTTTCAGGGGCCAGTATAGAAAGC | -0.49 | -0.379 | -0.527 | -0.066 | -0.296 | -0.263 | -0.284 | -0.623 | -0.57 | -0.453 | -0.411 | 0.431 | -0.836 | 0.0901 | -0.27 | -0.417 | -0.804 | -0.214 | -1.24 | 0.577
9 | GCTGCTAGGTCAACTGATGGTCAGCGAAAGCTCG | 4.13 | 3.2 | 0.141 | 2.07 | -0.112 | 3.84 | 2.73 | 3.35 | 0.723 | 2.31 | 4.56 | 4.1 | 0.329 | -0.0247 | 1.64 | 1.7 | -0.425 | 2.98 | 0.244 | 4.37
10 | CCTCGGAGGACAACAGGAGGTCAGAGATGCCAGA | 1.06 | 1.85 | 2.02 | 1.36 | -0.479 | 2.08 | 0.895 | 0.272 | -0.499 | -0.289 | -0.0162 | 0.314 | -0.377 | -1.49 | 1.1 | 2.04 | 0.508 | 2.05 | 0.885 | 2.8
11 | GCTAGCAGGCCATTTTGGTCACTCAATGACGGGC | -0.64 | -0.754 | -1.03 | -0.967 | -0.971 | -0.67 | 0.24 | -0.925 | -0.857 | -0.861 | 0.582 | -0.122 | -1.08 | -1.4 | -1.14 | -0.775 | -0.836 | -0.995 | -1.3 | 0.0531
12 | AGTCAAAGTTCATCTAGTTAACGTAAGATATGCT | 6.78 | 6.1 | 5.42 | 3.68 | 2.06 | 4.77 | 6.49 | 5.96 | 3.55 | 5.46 | 0.113 | 2.78 | 1.61 | 1.25 | 3.6 | 5.26 | 9.11 | 3.45 | 2.15 | 4.85
13 | ATCTCTAGGTAACCAAGTTCAGTGAATGCCGAAC | 0.707 | 1.04 | 0.708 | 0.638 | 0.763 | 1.33 | 0.617 | 0.913 | 0.376 | 0.682 | 3.64 | 3.09 | 0.611 | 1.02 | 1 | 1.86 | 1.98 | 0.882 | 0.575 | 1.36
14 | CCTTTCGGGTCACTCCAGGTTATAGCATCGGAGT | 4.95 | 7.32 | 2.02 | 5.17 | 0.836 | 4.58 | 3.15 | 3.78 | 1.09 | 2.75 | 2.65 | 3.53 | 0.307 | -0.494 | 2 | 4.94 | 0.803 | 3.73 | 0.474 | 4.01
15 | ACTAGTTGGTCAGCCGAGGTCACACACAATTCGG | 3.43 | 3 | 2.4 | 3.32 | 0.882 | 3.85 | 2.34 | 2.6 | 0.926 | 2.06 | 1.8 | 3.12 | 0.481 | 1.14 | 3.29 | 5.43 | 2.13 | 5 | 1.82 | 3.58
16 | ACTCGGAGGACAAAGGTCAGAGCAACGCCAGTGA | 4.23 | 4.45 | 1.56 | 3.47 | 0.134 | 5.14 | 7.86 | 7.16 | 6.17 | 7.18 | 0.873 | 3.67 | 0.771 | -0.247 | 2.78 | 3.99 | 0.422 | 5.03 | 0.859 | 4.58
17 | ACTAGCATGCCAAGTTTGGGTCACTCAAACAAAG | 0.0536 | 0.057 | -0.432 | 0.606 | -0.573 | 1.23 | 0.0927 | 0.138 | -0.204 | -0.214 | -0.0858 | 0.673 | -0.779 | -0.563 | 0.0985 | 0.71 | -0.444 | 1.14 | -0.448 | 1.28
18 | ATATGTAGGTTGGCTGGGGTCATTCAGACTAGGC | 4.06 | 3.56 | 2.01 | 4.28 | 2.04 | 4.46 | 2.66 | 3.18 | 0.972 | 1.89 | 2.56 | 2.75 | 1.35 | 1.7 | 2.57 | 5.98 | 4.44 | 5.69 | 0.758 | 2.62
